Screens: PubChem, National Center for Advancing Translational Sciences (NCATS)
Rows were chosen to be rich in hits. Some 5.2% of all compounds tested hit in one or more screens of this group.
Sfp PPTase inh: inhibitors of Bacillus subtilis Sfp phosphopantetheinyl transferase; Q9F4F7; Biochemical Sfp PPTase activity, qHTS; Potency, µM, most hits filed as inhibitors; 310,000 tested, 3.5% active;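 further: the enzyme is Sfp with the accession as filed and its product quenches rhodamine fluorescence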
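After 15 min at room temperature with compound, 15 nM Sfp received 5 uM rhodamine-CoA plus 12.5 uM BHQ-2-ybbR (50 mM Hepes pH 7.6, 10 mM MgCl2). Rate came from the fluorescence difference over 30 min, ex 525/em 598 nm.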
FBPA coupling cs: counter-screen for Giardia aldolase inhibitors: coupling enzyme system; coupling enzyme system counterscreen, AmpLite Red fluorescence; activity change, negative = inhibition, % at 58.2 µM, hits read low; 290,000 tested, 0.67% active; AID 2472; in the data active means activity change below about -30%
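Counterscreen of the coupled detection system alone, without aldolase: glyceraldehyde-3-phosphate coupling enzymes plus AmpLite Red readout. Compounds at 57.5 uM final, 10 min RT preincubation, 20 min RT reaction, fluorescence 525/598 nm.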
Tau fluor counter: counter-screen for tau fibril formation inhibitors; tau K18 P301L Alexa594 fluorescence, heparin fibrillization; Potency, µM (series often up to 57.7 µM); 280,000 tested, 0.93% active; AID 1463; further: nearly all actives have a fitted effect of over 55% in size
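Human tau K18 P301L (15 uM unlabeled, 0.24 uM Alexa 594-labeled) in 100 mM sodium acetate pH 7 with 20 uM heparin, 6 hr at 37 C. ThT 30 uM added, 1 hr ambient; Alexa 594 FP and total fluorescence read at 555/632 nm.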
Tau ThT inhib: inhibitors of human tau fibril formation, thioflavin T binding; AID 1460; Potency, µM (highest dose often 57.4 µM), most hits filed as inhibitors; 270,000 tested, 2.1% active; recombinant tau K18 P301L, heparin-induced fibrillization, ThT fluorescence; further: nearly all actives have a fitted effect of over 55% in size
Target sequence (P10636 561-689 P618L limits assumed): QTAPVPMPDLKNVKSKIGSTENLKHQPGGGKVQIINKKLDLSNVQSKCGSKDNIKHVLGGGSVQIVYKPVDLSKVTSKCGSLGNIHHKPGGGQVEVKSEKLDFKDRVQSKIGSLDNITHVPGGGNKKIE
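Using a mix of unlabeled (15 uM) and Alexa 594-labeled (0.24 uM) tau K18 P301L, heparin-triggered fibrillization over 6 hr at 37 C was scored by ThT fluorescence.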
Tau FP inhib: blocks human tau fibril formation measured by polarization | K18 P301L tau heparin fibrillization, Alexa594 FP, 6 h | Potency, µM (doses to about 57.7 µM), usual class: inhibitors | 280,000 tested, 0.39% active | AID 1468; further: nearly all actives have a fitted effect of over 55% in size
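Read-out: fluorescence polarization of Alexa 594-labeled tau (0.24 uM), 555 nm excitation, 632 nm emission. Mixtures held 15 uM unlabeled K18 P301L, compound and 20 uM heparin, pH 7 acetate buffer, incubated 6 hr at 37 C.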
Hits are given with their value; [ ] = another dose, or the depositor's remark. Unless noted, the call rests on the fitted dose curve; in most records, active means well fitted curve in the direction sought with a large enough effect; inconclusive means small, poorly fitted or top-dose-only effect, or another doubt; inactive means no such curve, though single readings can be large; an effect the other way counts as inactive or inconclusive.

Screening COc1cccc(-c2ccc3c(N)c(C(=O)NCc4ccc(Cl)cc4)sc3n2)c1 returned Tau fluor counter 4.47µM[quencher], Tau ThT inhib inconclusive and Tau FP inhib inactive.
Screening C/C(CC(=O)NCc1ccc(F)cc1)=N\NC(N)=S returned Sfp PPTase inh 56µM, FBPA coupling cs inactive, Tau fluor counter inactive, Tau ThT inhib inactive and Tau FP inhib inactive.
Screening CCOC(=O)c1c(-c2cccc([N+](=O)[O-])c2)csc1N returned Sfp PPTase inh inactive, FBPA coupling cs inactive, Tau fluor counter 22µM[quencher], Tau ThT inhib inconclusive and Tau FP inhib inactive.
Cc1cc(C)n2nc(SCC(=O)NC3CCCCC3)nc2n1 was read as Sfp PPTase inh 40µM.
CC1Cc2ccccc2N1c1nc(C2CC2)nc2c1nnn2Cc1ccccc1 (stereo not drawn) was read as Sfp PPTase inh inactive, FBPA coupling cs inactive, Tau fluor counter inactive, Tau ThT inhib inactive and Tau FP inhib inactive.
Screening CCCC/C=C/C(NC(=O)c1ccco1)c1ccccc1 (stereo not drawn) returned Sfp PPTase inh inactive, FBPA coupling cs inactive, Tau fluor counter inactive, Tau ThT inhib inactive and Tau FP inhib inactive.
Clc1ccc(Nc2nc(C3CC3)cs2)cc1 was read as Sfp PPTase inh inconclusive, FBPA coupling cs inactive, Tau fluor counter 16µM[quencher], Tau ThT inhib inconclusive and Tau FP inhib inconclusive.
`CCCCCCCCCCCCCCCCCCOC[C@H](COP(=O)([O-])OCC[N+](C)(C)C)OC(C)=O` gave Sfp PPTase inh inactive, FBPA coupling cs inactive, Tau fluor counter inactive, Tau ThT inhib inactive and Tau FP inhib inactive.
Screening Cc1cccc(Cn2c(=O)n(-c3ccc(CC(=O)NCc4ccco4)cc3)c(=O)c3sccc32)c1 returned Sfp PPTase inh 22µM, FBPA coupling cs inactive, Tau fluor counter inactive, Tau ThT inhib inactive and Tau FP inhib inactive.
Screening Brc1ccc(-c2csc(NNC3=NCCCCC3)n2)cc1 returned Sfp PPTase inh 50µM, FBPA coupling cs inactive, Tau fluor counter inconclusive, Tau ThT inhib inconclusive and Tau FP inhib inactive.
O=C(CN1CCCCC1)Nc1nnc(-c2ccccc2)s1 was read as Sfp PPTase inh inactive, FBPA coupling cs inactive, Tau fluor counter inactive, Tau ThT inhib inactive and Tau FP inhib inactive.
Screening O=C(Cn1nnc(-c2cccc(C(F)(F)F)c2)n1)NCc1ccc(F)cc1 returned Tau fluor counter inactive, Tau ThT inhib inactive and Tau FP inhib inactive.
`C=C1CCN(C(Cc2ccccc2)C(=O)NC2CCN(Cc3ccccc3)CC2)S(=O)(=O)c2ccccc21` (stereo not drawn) gave Sfp PPTase inh inactive and FBPA coupling cs inactive.
COc1ccccc1NC(=O)CSc1ncc2c(n1)-c1cc(Cl)ccc1N(Cc1ccccc1)S2(=O)=O was read as Tau fluor counter inactive, Tau ThT inhib inactive and Tau FP inhib inactive.
`COc1cc(NC(=O)c2cc3ccccc3cc2O)c(OC)cc1Cl` gave Sfp PPTase inh inactive, FBPA coupling cs inactive, Tau fluor counter inconclusive, Tau ThT inhib inconclusive and Tau FP inhib inactive.
C/C(=N\Nc1nnc(-c2ccccc2)c(-c2ccccc2)n1)c1cccc([N+](=O)[O-])c1 was read as Sfp PPTase inh 50.1µM, FBPA coupling cs inactive, Tau fluor counter inactive, Tau ThT inhib inconclusive and Tau FP inhib inactive.
For Cc1coc2c1C(=O)C(=O)c1c-2ccc2c1CCCC2(C)C the results were Sfp PPTase inh inactive, FBPA coupling cs -40, Tau fluor counter inconclusive, Tau ThT inhib 14µM and Tau FP inhib inconclusive.
For CN=C1N[C@H](c2ccccc2)N(c2ccccc2)S1 the results were Sfp PPTase inh 112µM, FBPA coupling cs inactive, Tau fluor counter inactive, Tau ThT inhib 20µM and Tau FP inhib 32µM.
Screening Clc1ccc(OCCCc2nc(-c3cccnc3)no2)c(Cl)c1 returned Sfp PPTase inh 32µM, FBPA coupling cs inactive, Tau fluor counter inactive, Tau ThT inhib inactive and Tau FP inhib inactive.
`O=C(C1COc2ccccc2O1)N1CCN(c2nc3ccc(F)cc3s2)CC1` (stereo not drawn) gave Tau fluor counter inactive, Tau ThT inhib inconclusive and Tau FP inhib inactive.
For COC(=O)[C@@]1(Cc2ccc(OC)cc2)[C@H]2c3cc(C(=O)N4CCCC4)n(CCN4CNCC4=O)c3C[C@H]2CN1C(=O)c1ccccc1 the results were Sfp PPTase inh inactive, FBPA coupling cs inactive, Tau fluor counter inactive, Tau ThT inhib inactive and Tau FP inhib inactive.
